Laboratory results: PubChem BioAssay (NCATS)
Records with an inconclusive call do not appear. This is one part of the list. Calls of active or inactive are those of the source. Unless noted, calls come from the whole dose curve; as a rule, active = well fitted curve in the direction sought with a large enough effect; inconclusive = small, poorly fitted or top-dose-only effect, or another doubt; inactive = no such curve, though single readings can be large; an effect the other way counts as inactive or inconclusive.

Tests used:
[1] = Cytometric Cell-Based qHTS for Inhibitors of the mTORC1 Signaling Pathway in MEF (Tsc2-/-, p53-/-) Cells (AID 2660);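 note: Tsc2 and p53 null MEFs carrying empty vector with compound for 24 h; percent of cells above a phospho-rpS6 to PI ratio cutoff in each well; series mostly up to about 38 µM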
Method in brief: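 Percent of cells positive for normalized phospho-S6 staining is reported, with the cutoff set from rapamycin (7.5 nM) versus DMSO wells. Tsc2-/-, p53-/- MEFs received compound for 24 hrs.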

[2] = High Content Imaging Cell-Based qHTS for Inhibitors of the mTORC1 Signaling Pathway in MEF (Tsc2-/-, p53-/-) Cells (AID 2666);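 note: percent of cells scored positive for phospho-rpS6 Ser235/236 immunostaining by imaging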
Method in brief: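 Inhibition of rpS6 phosphorylation is measured by immunofluorescence imaging in empty-vector Tsc2-/-, p53-/- mouse embryonic fibroblasts after 24 hrs compound exposure at 37 degree Celsius. Results are reported as % positive cells per well.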

[3] = High Content Imaging Cell-Based qHTS for Inhibitors of the mTORC1 Signaling Pathway in MEF Cells (AID 2667);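 note: Tsc2-/- p53-/- MEFs stably re-expressing wild-type Tsc2 exposed 24 h; series mostly up to about 38 µM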
Method in brief: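 Fixed-cell imaging of phospho-S6 (Ser235/236, Alexa-488) after 24 hrs of compound treatment at 37 degree Celsius. Signal was normalized to Hoechst, and thresholds from the highest and lowest wells split cells into % active versus % non-active.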

[4] = Cytometry Cell-Based qHTS for Inhibitors of the mTORC1 Signaling Pathway in MEF cells (AID 2668);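 note: Tsc2-/- p53-/- mouse embryonic fibroblasts stably re-expressing wild-type Tsc2; percent cells positive for phospho-rpS6 Ser235/236 relative to propidium iodide stain; series mostly up to about 38 µM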
Method in brief: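 Phospho-rpS6 (Ser235/236) immunofluorescence over PI signal, scored as % positive cells using thresholds from 7.5 nM rapamycin and DMSO wells, after 24 h compound exposure of WT-Tsc2-rescued Tsc2-/-, p53-/- MEFs. PI cell count recorded for viability.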

[5] = Validation screen for small molecules that induce DNA re-replication in MCF 10A normal breast cells (AID 463097); note: nearly all actives have a fitted effect of over 60% in size
Method in brief: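 Read-out is Hoechst total nuclear intensity by fluorescence scanning imager, flagging increased high-DNA-content nuclei. Compounds were incubated with MCF 10A cells for 48 hr (37 C, 5% CO2) before 40 min staining.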

[6] = target: Ubiquitin carboxyl-terminal hydrolase 2 (Homo sapiens) (UniProt O75604); test: qHTS Validation Assay for Inhibitors of Ubiquitin-specific Protease USP2a Using CHOP2 as the Reporter (AID 463106)
Method in brief: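 Inhibition is expressed relative to NEM as the full-inhibition control, with concentration-response curves classed by fit quality, magnitude and activity. Enzyme (USP2 core, 10nM) meets 25nM Ub-CHOP2 after compound preincubation; readings are taken at 60min.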

[7] = target: DNA polymerase III PolC-type (Bacillus subtilis (strain 168)) (UniProt P13267); test: qHTS Validation Assay for the Inhibitors of DNA Replication in Gram-Positive Bacteria (AID 485295);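 note: reconstituted holoenzyme with PolC plus beta clamp SSB and primase; PicoGreen fluorescence of double-stranded DNA made on primed circular M13 template; series mostly up to about 57 µM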
Method in brief: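 Double-stranded DNA product detected by PicoGreen fluorescence after EDTA quench. Compound incubated with B. subtilis holoenzyme (PolC, beta subunit, SSB, primase) before substrate addition; primed replication of M13Gori with dNTPs and NTPs at room temperature; DMSO defines 0% inhibition.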

[8] = target: Tumor susceptibility gene 101 protein (Homo sapiens) (UniProt Q99816); test: qHTS Validation Assay for Iinhibitors of HIV-1 Budding by Blocking the Interaction of PTAP/TSG101 (AID 485342; calls by dose curve)
Method in brief: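 Fluorescence polarization of 50 nM FITC-PTAP peptide bound to 10 uM Tsg101 binding domain was read after 20 min room-temperature incubation with compounds, in 10 mM HEPES pH 7.5, 0.15 M NaCl, 0.01% Tween 20.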

[9] = target: DNA repair nuclease/redox regulator APEX1 (Homo sapiens) (UniProt P27695); test: Confirmation qHTS Assay for Inhibitors of the Human Apurinic/apyrimidinic Endonuclease 1 (APE1) (AID 2572);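 note: fluorescence gain from purified APE1 cutting a TAMRA/BHQ-2 THF abasic duplex; nearly all actives have a fitted effect of over 30% in size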
Text: The apurinic/apyrimidinic endonuclease APE1 is the primary mammalian enzyme responsible for the removal of abasic (or AP) sites in DNA and functions centrally in the base excision DNA repair (BER) pathway. […] Thus, targeting APE1 could improve the efficacy of current treatment paradigms by promoting selective sensitization or protection of diseased and normal cells, respectively.
Inhibition of APE1 activity was screened by utilizing double-stranded short substrate containing tetrahydrofuran (THF) abasic site labeled with rhodamine-type fluorophore (TAMRA) at the 5'-end and with non-fluorescent Black Hole Quencher-2 (BHQ-2) at the opposing 3'-end. An increase in the fluorescence intensity due to incision of the abasic site by APE1 was used to measure the enzyme activity.
Assay Provider: David M. Wilson, III, National Institute on Aging, NIH
Screening Center PI: Austin, C.P.
Screening Center: NIH Chemical Genomics Center [NCGC]
1. […]
Three uL of enzyme were dispensed to 1536-well Greiner black solid bottom plates. […] The plates were immediately transferred into ViewLux High-throughput CCD imager (Perkin-Elmer) in order to measure the reaction progress in kinetic mode (three reads every 60 seconds) using 525 nm excitation and 598 nm emission fluorescence protocol. The fluorescence intensity difference between the third and the first time points was used to compute reaction progress.

[10] = qHTS Validation Assay to Find Inhibitors of Chronic Active B-Cell Receptor Signaling (AID 485345; active = well fitted curve in the direction sought with a large enough effect in the main read-out, with a control signal flat, not every such curve was filed as active)
Method in brief: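 TMD8 ABC-DLBCL cells with dox-inducible green luciferase–IκBα fusion and red native luciferase; compounds 46 uM–3 nM, 4 h at 37C with doxycycline in 0.5% FBS IMDM. Green/red ratio normalized to basal and 10 uM MG-132.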

Measured: Potency

Chain of DNA polymerase III PolC-type (Bacillus subtilis (strain 168)) (P13267 whole entry, looked up): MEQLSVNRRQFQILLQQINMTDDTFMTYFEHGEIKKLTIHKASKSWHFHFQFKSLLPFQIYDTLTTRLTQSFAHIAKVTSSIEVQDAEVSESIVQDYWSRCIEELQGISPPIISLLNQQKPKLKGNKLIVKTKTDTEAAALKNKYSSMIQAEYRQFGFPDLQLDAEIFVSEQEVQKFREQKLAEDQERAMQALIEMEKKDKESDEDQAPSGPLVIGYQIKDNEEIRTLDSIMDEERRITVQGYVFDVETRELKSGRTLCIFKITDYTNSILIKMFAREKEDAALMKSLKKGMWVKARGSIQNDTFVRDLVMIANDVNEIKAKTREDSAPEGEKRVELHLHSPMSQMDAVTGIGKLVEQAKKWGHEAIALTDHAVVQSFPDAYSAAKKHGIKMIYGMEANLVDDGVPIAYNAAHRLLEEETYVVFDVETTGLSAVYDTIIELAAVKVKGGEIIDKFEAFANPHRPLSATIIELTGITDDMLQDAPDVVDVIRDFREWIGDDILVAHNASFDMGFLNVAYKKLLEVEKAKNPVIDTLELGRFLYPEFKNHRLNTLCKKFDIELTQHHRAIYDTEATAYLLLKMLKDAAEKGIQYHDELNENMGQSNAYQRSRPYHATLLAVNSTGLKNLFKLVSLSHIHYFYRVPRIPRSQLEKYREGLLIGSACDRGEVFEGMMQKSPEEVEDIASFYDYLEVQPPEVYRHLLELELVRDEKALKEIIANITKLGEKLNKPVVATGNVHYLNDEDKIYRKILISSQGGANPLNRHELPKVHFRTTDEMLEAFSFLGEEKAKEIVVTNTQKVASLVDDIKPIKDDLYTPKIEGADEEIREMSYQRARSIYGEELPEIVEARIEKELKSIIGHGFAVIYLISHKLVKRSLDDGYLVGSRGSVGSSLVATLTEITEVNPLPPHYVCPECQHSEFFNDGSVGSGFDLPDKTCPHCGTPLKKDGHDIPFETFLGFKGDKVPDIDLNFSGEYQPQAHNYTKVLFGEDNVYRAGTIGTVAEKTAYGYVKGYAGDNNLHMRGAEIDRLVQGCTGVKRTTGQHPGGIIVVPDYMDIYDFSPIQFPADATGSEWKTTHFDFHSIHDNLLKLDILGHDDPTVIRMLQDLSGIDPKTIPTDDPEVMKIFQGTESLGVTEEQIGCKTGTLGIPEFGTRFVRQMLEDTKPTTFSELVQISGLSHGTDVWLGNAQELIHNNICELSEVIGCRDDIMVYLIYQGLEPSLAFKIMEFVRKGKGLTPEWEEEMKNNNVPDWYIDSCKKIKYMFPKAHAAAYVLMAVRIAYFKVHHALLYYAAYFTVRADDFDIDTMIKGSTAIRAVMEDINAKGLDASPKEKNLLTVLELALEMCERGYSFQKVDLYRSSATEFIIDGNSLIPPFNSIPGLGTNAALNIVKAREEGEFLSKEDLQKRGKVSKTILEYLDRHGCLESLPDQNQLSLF
Chain of Ubiquitin carboxyl-terminal hydrolase 2 (Homo sapiens) (O75604 whole entry, looked up): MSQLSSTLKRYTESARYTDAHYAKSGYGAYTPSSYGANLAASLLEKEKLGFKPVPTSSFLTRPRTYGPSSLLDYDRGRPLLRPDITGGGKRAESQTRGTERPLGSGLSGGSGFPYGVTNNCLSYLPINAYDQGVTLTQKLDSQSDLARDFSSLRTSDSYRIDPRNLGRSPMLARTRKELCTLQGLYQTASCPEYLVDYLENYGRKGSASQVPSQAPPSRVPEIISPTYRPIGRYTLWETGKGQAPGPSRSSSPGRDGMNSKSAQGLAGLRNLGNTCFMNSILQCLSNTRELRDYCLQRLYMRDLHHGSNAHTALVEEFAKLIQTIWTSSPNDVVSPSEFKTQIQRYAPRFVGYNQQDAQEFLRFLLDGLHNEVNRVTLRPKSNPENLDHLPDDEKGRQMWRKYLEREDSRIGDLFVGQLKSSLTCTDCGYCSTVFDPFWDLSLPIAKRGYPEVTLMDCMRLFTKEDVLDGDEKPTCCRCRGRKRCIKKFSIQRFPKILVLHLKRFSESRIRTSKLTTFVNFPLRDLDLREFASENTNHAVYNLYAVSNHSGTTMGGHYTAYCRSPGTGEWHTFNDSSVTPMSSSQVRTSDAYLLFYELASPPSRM
Chain of Tumor susceptibility gene 101 protein (Homo sapiens) (Q99816 whole entry, looked up, the tested form may be a part): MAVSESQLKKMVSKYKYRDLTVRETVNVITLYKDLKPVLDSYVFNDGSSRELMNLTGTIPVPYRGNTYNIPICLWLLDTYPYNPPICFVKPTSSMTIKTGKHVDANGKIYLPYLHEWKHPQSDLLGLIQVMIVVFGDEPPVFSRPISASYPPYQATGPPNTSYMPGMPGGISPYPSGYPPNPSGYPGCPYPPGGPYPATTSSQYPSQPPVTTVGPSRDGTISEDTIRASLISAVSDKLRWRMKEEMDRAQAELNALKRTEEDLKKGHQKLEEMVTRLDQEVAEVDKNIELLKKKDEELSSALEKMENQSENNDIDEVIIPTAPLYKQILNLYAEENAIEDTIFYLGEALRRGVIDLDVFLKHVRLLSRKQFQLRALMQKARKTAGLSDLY
Chain of DNA repair nuclease/redox regulator APEX1 (Homo sapiens) (P27695 whole entry, looked up): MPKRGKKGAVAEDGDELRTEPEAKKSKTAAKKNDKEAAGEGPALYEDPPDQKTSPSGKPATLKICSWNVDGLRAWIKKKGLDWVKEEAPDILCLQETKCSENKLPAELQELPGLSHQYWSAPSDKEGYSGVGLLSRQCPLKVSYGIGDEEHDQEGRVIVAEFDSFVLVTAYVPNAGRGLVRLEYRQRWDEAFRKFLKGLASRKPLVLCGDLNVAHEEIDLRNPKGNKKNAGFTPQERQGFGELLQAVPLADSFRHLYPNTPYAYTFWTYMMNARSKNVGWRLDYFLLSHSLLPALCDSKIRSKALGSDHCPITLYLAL

N[C@@H](Cc1ccc(F)cc1)C(=O)O
not listed: [9] | [10]
inactive: all other assays above

Cc1ccc2c(c1)C(N1CCN(C)CC1)=Nc1cccnc1N2
not listed: [9] | [10]
inactive: all other assays above

COc1cccc(OC)c1OCCNCC1CSc2ccccc2O1 (stereo unspecified)
not listed: [9] | [10]
inactive: all other assays above

O=C(O)C1=CCCN(CCON=C(c2ccccc2)c2ccccc2)C1
not listed: [9] | [10]
inactive: all other assays above

Cn1c(=O)c2[nH]c(-c3ccc(S(=O)(=O)O)cc3)nc2n(C)c1=O
not listed: [9] | [10]
inactive: all other assays above

NC1CCN(O)C1=O (stereo unspecified)
inactive: all assays above

CC1C(=O)N(C)C(=O)c2nc[nH]c21 (stereo unspecified)
not listed: [9] | [10]
inactive: all other assays above

CC(=O)N[C@@H](Cc1c[nH]c2ccccc12)C(=O)OCc1cc(C(F)(F)F)cc(C(F)(F)F)c1
not listed: [9]
inactive: all other assays above

Cc1ccc([N+](=O)[O-])cc1S(=O)(=O)N(C)C
not listed: [9] | [10]
inactive: all other assays above

CCn1c(=O)[nH]c2cc(Cl)c(Cl)cc21
not listed: [9] | [10]
inactive: all other assays above

CN1CCC2(CCN3CCc4c(oc5ccccc45)C3C2)N(C)C1=O (stereo unspecified)
not listed: [9]
inactive: all other assays above

N[C@@H](CCC(=O)N[C@H](CSN=O)C(=O)NCC(=O)O)C(=O)O
not listed: [9]
inactive: all other assays above

O=C(O)[C@H]1NCCC[C@H]1C(=O)O
not listed: [9]
inactive: all other assays above

O=C(O)c1cc2cc(F)ccc2[nH]1
not listed: [9]
inactive: all other assays above

Nc1nc2[nH]c(=O)cnc2c(=O)[nH]1
not listed: [9]
inactive: all other assays above

CC1CCN(CC[C@H]2CCCN2S(=O)(=O)c2cccc(O)c2)CC1
not listed: [9]
inactive: all other assays above

CC1=C(C(=O)O)N2C(=O)[C@@H](NC(=O)C(N)C3=CCC=CC3)[C@H]2SC1 (stereo partly specified)
not listed: [9]
inactive: all other assays above

CC(N)(Cc1ccc(O)c(O)c1)C(=O)O (stereo unspecified)
not listed: [9]
inactive: all other assays above

O=c1onc2n1-c1cc(Br)ccc1OC2
not listed: [9]
inactive: all other assays above

Nc1ccc(N2C(=O)c3ccccc3C2=O)c(Cl)c1
not listed: [9]
inactive: all other assays above

NC/C=C\C(=O)O
not listed: [9]
inactive: all other assays above

CCCc1c(OCCCOc2ccc(OCC(=O)O)cc2)ccc(C(C)=O)c1O
not listed: [9]
inactive: all other assays above

O=C(c1ccc2c(c1)OCCO2)N1CCCCC1
not listed: [9]
inactive: all other assays above

COc1ccc2c(c1)c(CC(=O)O)c(C)n2Cc1ccc(Cl)cc1
not listed: [9]
inactive: all other assays above

CCCn1c(=O)c2c(ncn2C)n(CCC)c1=O
not listed: [9]
inactive: all other assays above

O=C(O)CCC(=O)N1CCCC1C(=O)O (stereo unspecified)
not listed: [9]
inactive: all other assays above

O=C(OCCN1CCOCC1)C1(c2ccccc2)CCCCC1
not listed: [9]
inactive: all other assays above
